# Measurements as given in ChEMBL document CHEMBL4513146, “CO-ADD screening of Karazin Kharkiv National University (Ukraine) compounds”.
# Measured potencies and affinities stand elsewhere.
# Experiments:
# Staphylococcus aureus = conditions: Concentration 32 ug.mL-1;; ASSAY_TEST Inhibition of Bacterial Growth; detection method Absorption (OD600); MEDIA CAMHB; plate type 384well; NBS; CORNING #3640; time 18 hr
# Escherichia coli = conditions: Concentration 32 ug.mL-1;; ASSAY_TEST Inhibition of Bacterial Growth; detection method Absorption (OD600); MEDIA CAMHB; plate type 384well; NBS; CORNING #3640; time 18 hr
SMILES,Inhibition (Staphylococcus aureus),Inhibition (Escherichia coli)
Cc1cccc(C)c1NC(=O)Cn1nc2c(Sc3ccccc3)nccn2c1=O,-0.19%,-13.17%
CCCCOc1ccc(-c2cc3c4nnc(SCC(=O)Nc5ccccc5Cl)n4ccn3n2)cc1,3.41%,-3.41%
COc1ccc(CN(c2ccc(C(C)C)cc2)S(=O)(=O)c2cccn3cnnc23)cc1,4.26%,1.37%
CCCCOc1ccc(-c2cc3c4nnc(SCC(=O)N(C)c5ccc(F)cc5)n4ccn3n2)cc1,-20.91%,-5.6%
CCCCOc1ccc(-c2cc3c4nnc(SCC(=O)Nc5ccccc5F)n4ccn3n2)cc1,-0.1%,-3.53%
COc1ccccc1NC(=O)Cn1nc2c(SC3CCCCC3)nccn2c1=O,-13.71%,-14.54%
CCc1ccc(NC(=O)Cn2nc3cc(C)nc(Nc4ccc(F)c(C)c4)n3c2=O)cc1,4.65%,-6.45%
COc1ccc(NC(=O)CSc2nc3ccccc3n3c(C(C)C)nnc23)c(OC)c1,1.68%,-5.84%
COc1cc(NC(=O)C(C)Sc2nnc3c(=O)n(-c4ccccc4OC)ccn23)cc(OC)c1 (centres undefined),15.1%,-4.09%
CCOC(=O)c1ccccc1NC(=O)Cn1nc2ccc(Sc3ccc(C)cc3)nn2c1=O,14.05%,1.21%
COc1ccc(-c2cc3c4nnc(CCC(=O)NCCc5ccccc5)n4ccn3n2)cc1,6.36%,2.69%
CC(C)c1nnc2c(=O)n(CC(=O)Nc3ccc(Br)cc3F)c3ccccc3n12,7.11%,1.53%
CCOc1ccc(-n2ccn3c(SC(C)C(=O)Nc4cc(OC)cc(OC)c4)nnc3c2=O)cc1 (centres undefined),1.84%,2.97%
CCCCc1ccc(NC(=O)CSc2nnc3c4cc(-c5ccc(C)cc5)nn4ccn23)cc1,10.93%,0.28%
Cc1cc(C)c(NC(=O)Cn2nc3c4cc(-c5ccc(C)c(C)c5)nn4ccn3c2=O)c(C)c1,-7.12%,-12.18%
Cc1ccc(CN(c2ccc(C(C)C)cc2)S(=O)(=O)c2cccn3c(C)nnc23)cc1,3.26%,-8.61%

SMILES,Inhibition (Staphylococcus aureus),Inhibition (Escherichia coli)
CC(C)c1nnc2c(SCC(=O)N3CCN(c4ccccc4F)CC3)nc3ccccc3n12,-2.06%,-6.39%
O=S(=O)(c1ccc2nncn2c1)N(Cc1cc(F)cc(F)c1)c1cc(F)cc(F)c1,-5.61%,-4.65%
CCOc1ccc(N(Cc2ccc(F)cc2)S(=O)(=O)c2ccc3nncn3c2)cc1,-10.69%,-16.83%
Cc1ccccc1N1CCN(c2nccn3c(=O)n(CC(=O)NCc4ccc(Cl)cc4)nc23)CC1,13.83%,-3.79%
Cc1ccc(Sc2nccn3c(=O)n(CC(=O)N4CCN(c5ccc(F)cc5)CC4)nc23)c(C)c1,-13.09%,-20.44%
Cc1nnc2ccc(S(=O)(=O)N(Cc3cc(F)cc(F)c3)c3ccc(F)cc3)cn12,1.57%,-3.09%
O=C(Cn1nc2ccc(Sc3cccc(F)c3)nn2c1=O)NCc1ccc(Cl)cc1,1.01%,1.23%
Cc1ccc(NC(=O)CSc2nnc3ccc(C(=O)Nc4cccc(F)c4)cn23)c(C)c1,12.19%,-1.6%
CCOC(=O)c1cccc(NC(=O)CSc2nnc3ccc(C(=O)Nc4cccc(F)c4)cn23)c1,5.02%,-5.71%
COc1ccccc1Cn1c(=O)c2sccc2n2c(=O)n(Cc3c(F)cccc3Cl)nc12,3.95%,0.18%
COc1ccc(NC(=O)Cn2nc3ccc(SC4CCCCC4)nn3c2=O)cc1OC,3.6%,-2.79%
Cc1ccc(CN(c2ccccc2)S(=O)(=O)c2ccc3nncn3c2)cc1,12.66%,-4.44%
CCC(C)NC(=O)c1ccc2c(=O)n(CCC(C)C)c3nn(CC#N)c(=O)n3c2c1 (centres undefined),11.05%,-1.24%
CCC(C)NC(=O)Cn1nc2n(Cc3ccco3)c(=O)c3sccc3n2c1=O (centres undefined),7.96%,2.21%
N#CCn1nc2n(CCC(=O)NC3CCCCC3)c(=O)c3ccccc3n2c1=O,8.56%,0.43%
O=c1c2sccc2n2c(=O)n(Cc3c(F)cccc3Cl)nc2n1Cc1cccs1,6.51%,0.39%
